# Platelet DG rel: platelet dense granule release activity | human platelet-rich plasma, SFLLRN dense granule ATP release, luminescence | inhibition, %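 (compounds screened at 7.5 µM in platelet-rich plasma)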 | 300,000 tested, 0.22% active;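 active = mean replicate score, as percent of positive control, at or above 50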
# HSF1 activator: increases HSF-1 driven luciferase reporter signal | NIH3T3-HGL HSF-1 luciferase reporter, MG132, 8 h; 100% = twice DMSO control signal | activation, % at 9 µM | 300,000 tested, 1.7% active;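 active = mean replicate activation of at least 50% with a set share of replicates each reaching 50%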;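 note: 0% = median of the neutral control wells and 100% = twice that signal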
# HSF1 inh: HSF1 inhibition; NIH3T3-HGL HSE-luciferase, MG132-induced, luminescence 8 h; active compounds read low; activity change, negative = inhibition, % at 7.5 µM (by protocol); 300,000 tested, 0.77% active; AID 2098;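 active = more than half of replicate wells show activity change below -50%, luminescence cut by over half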;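 note: luciferase reports HSF-1 transcriptional activity via heat shock element; 0% = median of DMSO wells and -100% = zero luminescence signal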
# MPTP block: blocks calcium-induced mitochondrial swelling. inhibition, % at 10 µM. AID 602449. isolated mouse mitochondria, Ca2+ swelling absorbance, 30 min. 360,000 tested, 1.4% active;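 active = inhibition of 50% or more, scaled per plate between neutral and stimulator controls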;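 note: 0% = DMSO wells given calcium and 100% = 1 mM EGTA wells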
# dFosB act-1: mouse delta FosB homodimer activation | activation, % at 25 µM | purified delta FosB, TAMRA-CDK5 oligo fluorescence polarization; percent of positive-control signal above neutral wells | 340,000 tested, 0.99% active | P13346;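 active = mean activation above about 17%, with every replicate also reaching it, limit read from the data, passing the limit was not always enough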
# Target sequence (P13346 whole entry, looked up): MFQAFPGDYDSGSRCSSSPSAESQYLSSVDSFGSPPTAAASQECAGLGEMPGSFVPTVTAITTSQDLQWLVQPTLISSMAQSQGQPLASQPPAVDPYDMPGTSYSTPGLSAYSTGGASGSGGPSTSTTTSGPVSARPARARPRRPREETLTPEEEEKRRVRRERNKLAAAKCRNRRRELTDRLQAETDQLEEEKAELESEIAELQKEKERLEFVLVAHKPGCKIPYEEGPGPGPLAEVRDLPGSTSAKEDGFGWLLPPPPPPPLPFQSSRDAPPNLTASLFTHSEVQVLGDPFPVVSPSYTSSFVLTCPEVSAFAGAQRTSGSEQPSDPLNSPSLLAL
# HSP90 inh: blocks HSP90-mediated luciferase refolding in reticulocyte lysate; inhibition, % at 5.6 µM; 290,000 tested, 0.91% active; Rabbit reticulocyte lysate, luciferase refolding luminescence, 3 h; AID 1789;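 active = inhibition above the screen-wide mean plus 3 SD, computed separately per campaign, cut at about 16% in these data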;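 note: 0% = DMSO wells and 100% = 60 µM geldanamycin wells; inhibitors lower the luminescence because luciferase stays unfolded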
# dFosB act-2: activators of mouse delta FosB homodimer DNA binding; shares compounds with dFosB act-1; purified delta FosB, TAMRA-CDK5 oligo fluorescence polarization; normalised: neutral wells 0, positive control 100; activation, % at 24.9 µM; 2,400 tested, under 10 active;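 active = highest replicate activation at or above 34% and every replicate reaching that threshold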;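 note: higher polarization means more probe DNA bound by delta FosB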
# Starred values were filed as active, the others as inactive; u = inconclusive; x = not tested or not shown. Compounds with a hit are over-represented: about 4.9% of the library has one in this group of screens.
SMILES,Platelet DG rel,HSF1 activator,HSF1 inh,MPTP block,dFosB act-1,HSP90 inh,dFosB act-2
CCOc1ccc(/C=N/N2C(=O)C(CC(=O)Nc3ccc(F)cc3F)SC2=NC)cc1OC (configuration not stated),1,60*,22,3,26*,1,0
Cc1ccc2nc(/N=C(\N)NC(=O)NC3CCCCC3)nc(C)c2c1,-4,4,-3,2,-18,6,x
Cc1ccc(C)c(S(=O)(=O)N2CCN(C(=O)c3cccnc3)CC2)c1,-10,3,-2,-1,-5,-3,x
O=C(Nc1ccc(N2CCCCC2)cc1)c1ccc2ccccc2n1,2,8,13,2,-7,-3,x
O=c1[nH]c(SCc2nc3c(cnn3-c3ccccc3)c(=O)[nH]2)nc2ccccc12,x,x,x,1,44*,-1,4
COc1ccccc1CNC(=O)/C=C/c1cc2c(cc1Br)OCO2,3,13,7,-4,45*,0,-3
CCN(CC)CCNC(=O)CCc1c(C)nc2c(c(C)nn2-c2ccc(C)c(C)c2)c1C,-3,-13,-3,3,20*,-3,1
C#CCOCCOCCOCCNc1nc(N2CCN(C(=O)[C@H](Cc3ccc(O)cc3)n3cc([C@@H](N)C(C)CC)nn3)CC2)nc(N2CCN(C(=O)[C@H](Cc3cc4ccccc4[nH]3)n3cc([C@@H](N)CC(C)C)nn3)CC2)n1 (some centres not stated),1,-2,2,x,x,14,x
CC1(C(=O)NCc2ccccc2)CCC(=O)N1CC(F)(F)F (configuration not stated),x,x,x,-2,x,x,x
Cc1ccc(NC(=O)c2ccc(-c3nn(C)c(=O)c4ccccc34)cc2)cc1,6,-4,-10,5,5,-2,x
Cc1ccccc1-n1nnnc1SCC(=O)NNC(=O)c1ccc(NC(=O)CC#N)cc1,x,x,x,0,47*,x,0
C/C=C/c1cnc2c(c1)C(=O)N([C@H](C)CO)C[C@H](C)[C@@H](CN(C)C(=O)CN1CCOCC1)O2,x,x,x,-1,x,x,x
O=C(Nc1ccc(Cl)cc1)Nc1ccc(-c2cnco2)cc1,6,3,4,42,39*,5,3
CCN1CCN(C(=O)CNC(=O)c2nn(-c3ccc(OC)cc3)c(=O)c3ccccc23)CC1,-1,-3,-1,0,-14,4,x
Cc1cccc(NC(=O)c2cc(-c3cccnc3)nc3c(C)cccc23)n1,4,-19,-17,1,55*,3,0
CCOc1ccccc1-c1nc(-c2ccc(NC(=O)Cc3ccc(OC)cc3)cc2)no1,1,-7,-5,2,25*,-1,0
COc1cccc(NC(=O)Cn2nnc(C(=O)Nc3cc(Cl)ccc3OC)c2N)c1,8,-2,-2,0,38*,3,4
CCOC(=O)c1c(NC(=O)COC(=O)Cn2c(C)nc3ccccc32)sc2c1CCCC2,-30,-14,1,2,39*,2,-9
Cc1ccccc1C(=O)NCC(=O)OCCOc1ccc(C(C)C)c(C)c1,-6,-15,-5,0,-13,x,x
C=CCN(c1ccccc1OC)S(=O)(=O)c1cccc(C(=O)NCC(c2ccc(OC)cc2)N2CCCC2)c1 (configuration not stated),x,x,x,0,27*,x,-2
C[C@@H]1COc2cccc(N3CCN(Cc4ccccc4F)CC3)c2S(=O)(=O)N1,x,x,x,1,x,x,x
O=C(Nc1nccs1)c1ccc(-c2cccc([N+](=O)[O-])c2)o1,6,46,17,-1,26*,0,2
CC(=O)Nc1ccc(NC(=O)c2c(C)nn(Cc3ccccc3)c2Cl)cc1,-2,26,-2,0,6,-1,x
Cc1ccc(C(=O)Nc2nc(C)c(C(=O)Nc3ccc4c(c3)CCC4)s2)cc1,-2,41,30,1,21*,13,-2
CC(=O)Nc1ccc2nc(-c3ccccc3)cn2c1,1,42,9,-2,6,11,x
SMILES,Platelet DG rel,HSF1 activator,HSF1 inh,MPTP block,dFosB act-1,HSP90 inh,dFosB act-2
COc1ccc(Br)cc1-c1noc(-c2ccncc2)n1,11,3,-5,-1,-6,5,x
CCOC(=O)Nc1cc2c(cc1[N+](=O)[O-])-c1ccccc1C2=O,x,x,x,0,-1,x,x
COc1ccc2nc(NC(=O)C3CCN(S(=O)(=O)c4cccs4)CC3)sc2c1,1,-46,-33,1,25*,7,u
CSc1nc(NS(=O)(=O)c2ccc(F)cc2F)nn1C,-1,0,1,1,2,-3,x
Cc1cccc2c(N=O)c(O)n(CCc3ccccc3)c12,0,8,-4,3,-6,-8,x
Cc1cccc(NC(=O)CSc2nc3ccccc3c3nc(CCc4c(C)n[nH]c4C)nn23)c1,-4,-15,-2,3,44*,0,-9
O=C(Nc1nnc(-c2cccs2)s1)c1cccc(F)c1,x,x,x,-1,36*,-5,-5
O=C(NC1CCN(Cc2ccccc2)CC1)c1ccccc1Cl,-8,-12,-4,0,7,4,x
COc1cccc(Cn2cnc3c(NS(=O)(=O)c4ccc(Cl)cc4)c(C)c(C)cc32)c1,0,-6,-13,2,17*,-3,1
CN1C(=O)C2(c3ccccc31)c1c(oc3ccccc3c1=O)C(=O)N2CCCO (configuration not stated),-1,2,5,1,-7,-2,x
O=C(Nc1nccs1)c1cc(-c2ccccn2)nc2c(Cl)cccc12,3,-8,-4,0,39*,5,4
COc1ccc(-n2nc(C(=O)NCC(=O)NCc3cccc(F)c3)c3ccccc3c2=O)cc1Cl,4,37,18,1,26*,1,4
O=C(NCCN1CCC(n2c(=O)[nH]c3ccccc32)CC1)N1c2ccccc2Sc2ccccc21,x,x,x,-1,x,x,x
O=C(Nc1ccc(NC(=O)c2ccco2)c(Cl)c1)c1ccc2c(c1)OCCO2,7,9,7,0,60*,-1,1
Cc1ccccc1-c1ccc2c(c1)O[C@@H](CN(C)C(=O)Nc1ccc(C(F)(F)F)cc1)[C@H](C)CN([C@@H](C)CO)S2(=O)=O,x,x,x,-1,x,x,x
Cc1cc(NC(=O)CSc2nc(CCC3CCCC3)nc3ccccc23)no1,-18,59*,21,0,47*,4,-5
COc1cc2ccccc2cc1C(=O)N(CCN(C)C)c1nc2c(F)cc(F)cc2s1,-4,-16,-11,6,35*,-3,6
NS(=O)(=O)c1ccc(CCNC(=O)c2cc(-c3ccccn3)nc3ccc(Br)cc23)cc1,7,27,8,0,32*,-2,-6
COc1ccccc1-c1cc(C(F)(F)F)nc(N2CCCC2)n1,-1,-3,-9,0,0,1,x
